# Experimental data: PubChem BioAssay AID504832 (National Center for Advancing Translational Sciences (NCATS), 2011)
# In all, about 310,000 compounds went through this assay and about 18,000 (5.8%) were called active. A call without a number means that no potency is given here. Not shown: some 22% with an inconclusive outcome. Calls follow the shape of the dose curve; as a rule, active = well fitted inhibition curve with a large enough effect; inconclusive = small, poorly fitted or top-dose-only effect, or another doubt; inactive = no such curve, though single readings can be large or run the other way. The sample as a whole holds a higher share of actives than the screen did.
# Experiment: Primary qHTS for delayed death inhibitors of the malarial parasite plastid, 48 hour incubation
# Settings: P. falciparum luciferase growth in erythrocytes; series mostly up to 28.7 µM
# In short: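 Parasite viability was followed by luminescence of a genomically integrated firefly luciferase. Cultures held 0.1% parasitemia at 2% hematocrit (final), incubated under 5% CO2 at 37 C.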
# Potency is read from the fitted curve at half-maximal effect.
Compound,Potency,"activity change, negative = inhibition"
O=C(Cn1c(=O)n(Cc2ccco2)c(=O)c2ccccc21)NCC1CCCO1 (configuration not stated),inactive,–
C[C@H](NC(=O)C1CC(=O)N(c2ccc3c(c2)OCCO3)C1)C(=O)N1CCC(C(=O)O)CC1 (some centres not stated),inactive,–
O=C(c1ccc(-n2cnnn2)cc1)N1CCN(C(c2ccccc2)c2ccccc2)CC1,2620 nM (active),–
CC(OC(=O)c1ccc(-n2cnnn2)cc1)C(=O)NCc1ccccc1 (configuration not stated),inactive,–
C=CCn1c(SCC(=O)NCC2CCCO2)nc2sc(C)c(C)c2c1=O (configuration not stated),inactive,–
CCOC(=O)C1(Cc2ccccc2C)CCCN(C(=O)CN2C(=O)CSC2=O)C1 (configuration not stated),inactive,–
CC(C)C(c1nnnn1C(C)(C)C)N1CCN(Cc2cccnc2)CC1 (configuration not stated),inactive,–
Cc1cc(C)c(C#N)c(SCc2ccccc2C(=O)O)n1,inactive,–
COc1ccc(CCNC(=O)C(=O)NCc2ccccc2C)cc1OC,inactive,–
O=C(CNC(=O)OCc1ccccc1)NC1CCCCNC1=O (configuration not stated),inactive,–
CC(C)(C)Nc1nc(-c2ccccn2)nc2ccccc12,2940 nM (active),–
CCOC(=O)C1CN(S(=O)(=O)c2ccc(OC)cc2)c2cc(Cl)ccc2O1 (configuration not stated),–,-15.5% [at 0.00184 µM] (inactive)
CC1CC(C)CN(C(=O)C2CC(=O)N(c3ccc(F)cc3)C2)C1 (configuration not stated),inactive,–
O=C(c1cnc(Cl)c(Cl)c1)N1CCN(S(=O)(=O)c2ccc(F)cc2)CC1,inactive,–
COc1ccc(C(=O)CC(=O)C(=O)Nc2cc([N+](=O)[O-])ccc2OC)cc1,–,-19.7% [at 0.00184 µM] (inactive)
CCOC(=O)C1=C(CC)Nc2ccccc2N=C1N,inactive,–
CSCCC(NC(=O)c1ccccc1)C(=O)N1CCN(Cc2ccc(Cl)cc2)CC1 (configuration not stated),2940 nM (active),–
c1ccc2c(c1)CSc1sccc1C2=C1CCNCC1,11700 nM (active),–
Cc1ccc(C)c(OCCC(=O)OCC(=O)N2CCN(c3ccccc3)CC2)c1,inactive,–
CC(C)Oc1ccc(CCc2n[nH]c(=S)n2Cc2ccccc2)cc1,2080 nM (active),–
COc1ccc(C(=O)Nc2ccc(NC(=O)C(C)C)nc2)cc1,inactive,–
COc1ccc(OC(C)C(=O)NCCc2nc3ccccc3[nH]2)cc1 (configuration not stated),inactive,–
COc1ccc(O)c(C(=O)c2cnc3c(c2)c(-c2ccc(F)cc2)c(C#N)c(=O)n3C)c1,1650 nM (active),–
Cc1ccc(S(=O)(=O)N2CCC3(CC2)OCCO3)c(C)c1,inactive,–
CCN1/C(=C/c2ccc3ccc(C)cc3[n+]2CC)Sc2ccccc21,1170 nM (active),–
CCN1/C(=C\c2ccc3ccccc3[n+]2CC)Sc2cc(C)ccc21,1170 nM (active),–

Compound,Potency,"activity change, negative = inhibition"
CCc1cccc(NC(=O)CCC(=O)O)c1,inactive,–
CC[n+]1c(C)n(-c2ccccc2)c2ccc(NC(C)=O)cc21,4650 nM (active),–
COc1ccccc1C(=O)Nc1ccnn1C1CCN(C(=O)C(C)(C)C)CC1,inactive,–
CC1(C)Cc2c(sc(NC(=O)C(=O)N3CCOCC3)c2C#N)CO1,inactive,–
CCc1ccc(NC(=O)N2CCc3ccccc3C2)cc1,inactive,–
COc1ccccc1N1CC(C(=O)Nc2nnc(SCC(=O)NCC3CCCO3)s2)CC1=O (configuration not stated),inactive,–
CCc1cccc(C)c1NC(=O)COC(=O)CC1CCCC1,inactive,–
Cc1ccc(S(=O)(=O)N2CCN(C)CC2)cc1,inactive,–
COc1ccc(/C=N/NC(=O)c2ccc(Cl)cc2)cc1COC(C)=O,inactive,–
Cc1cc(NC(=O)c2cnn3cccnc23)n(-c2ccccc2)n1,inactive,–
COc1ccc(C(=O)NCC(=O)N/N=C/c2ccc([N+](=O)[O-])s2)cc1OC,inactive,–
CCOC(=O)c1sc(NC(=O)c2sc(C)nc2C)nc1C,inactive,–
O=C(CNC(=O)c1ccc(F)cc1)c1ccccc1,inactive,–
CCOC(=O)c1c(C)[nH]c(C(=O)OCC(=O)N2CCCC2=O)c1C,inactive,–
CC(C)CN(CC(C)C)C(=O)CN1c2cccc3cccc(c23)S1(=O)=O,inactive,–
COc1cnc(-c2ccccn2)nc1Oc1ccc(C(C)(C)C)cc1,1650 nM (active),–
O=C(NC1CCCC1)C1CCN(C(=O)Nc2cccc(Cl)c2)CC1,inactive,–
C=CCn1cc(C(=O)NCc2ccc(Cl)cc2)c(=O)c2cc(S(=O)(=O)N(CC)CC)ccc21,11700 nM (active),–
CCC(C)N(C(=O)Cn1nc(C)c([N+](=O)[O-])c1C)C1CCS(=O)(=O)C1 (configuration not stated),inactive,–
NS(=O)(=O)c1ccc(CCNC(=O)CNC(=O)Cc2ccccc2)cc1,inactive,–
Cc1ccc(N2CCN(c3ccc([N+](=O)[O-])cn3)CC2)c(C)c1,–,-8.92% [at 0.00184 µM] (inactive)
COc1ccc(-n2c(SCC(=O)OC(C)C)nnc2-c2ccccn2)cc1,inactive,–
O=C(c1cc(COc2cccc(C(F)(F)F)c2)on1)N1CCSCC1,inactive,–
CCNC(=O)N1CCN(S(=O)(=O)c2ccc3c(c2)OCCCO3)CC1,inactive,–
Cc1ccc(Cc2nnc(SCC(=O)Nc3ccc(C)cc3C)[nH]c2=O)cc1,inactive,–
Cc1cc(NC(=O)CSc2nc3c(cc2C#N)CCCCC3)no1,inactive,–
